C diff growth: blocks growth of Clostridium difficile. Clostridium difficile clinical isolate growth, OD600, 24 h; active compounds read low. growth activity, negative = inhibition, % at 16 µg/mL (by protocol). 0.25% of 86,000 active;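 active means mean growth activity at or below -80% and every replicate also at or below -80%; inconclusive means mean at or below -80% but some replicate above -80%; inactive means mean growth activity above -80%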;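 further: 0% = DMSO wells and -100% = levofloxacin 16 µg/mL wells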
Pf Dd2 growth: blocks growth of Plasmodium falciparum Dd2 parasites; P. falciparum Dd2 growth, SYBR Green, 72 h; active compounds read low; activity change, % at 10 µM; 2.3% of 94,000 active; in the data active means activity change below about -80%; inconclusive means no clear call, values can overlap the other calls
T cruzi growth-1: T. cruzi proliferation inhibition | 5.9% of 77,000 active | inhibition, % at 8.34 µM | T. cruzi beta-gal in NIH3T3, GalScreen luminescence, 90 h;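 active means mean inhibition above about 93%, with at least 55% of replicates each passing it, limit read from the data, passing the limit was not always enough; inconclusive means only one of those two conditions holds; inactive means neither condition holds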
T cruzi growth-2: inhibitors of T. cruzi proliferation; shares compounds with T cruzi growth-1; T. cruzi beta-gal in NIH3T3, GalScreen luminescence, 90 h; inhibition, % at 8.35 µM; 72% of 5,600 active; AID 651739;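 active means mean replicate inhibition above about 95% and at least 55% of replicates individually reaching it, limit read from the data; inconclusive means only one of the two criteria is met; inactive means neither criterion is met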
T cruzi growth-3: inhibitors of T. cruzi proliferation; shares compounds with T cruzi growth-1; T. cruzi beta-gal in NIH3T3, GalScreen luminescence, 90 h; inhibition, % at 2.09 µM; 21% of 5,600 active; AID 651740;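 active means mean inhibition above about 95%, with at least 55% of replicates also reaching it, limit read from the data; inconclusive means meets just one of the two conditions; inactive means meets neither condition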;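 further: plate controls were neutral control median for no effect and positive control median for full effect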
NIH3T3 tox: cytotoxicity in mouse NIH/3T3 fibroblasts; shares compounds with T cruzi growth-1; NIH/3T3 viability, CellTiter-Glo ATP luminescence, 90 h; cytotoxicity (signal decrease), % at 8.35 µM; 14% of 5,600 active;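 active means mean signal decrease across replicates above about 35% based on untreated-well scatter, with enough replicates individually passing, limit read from the data; inconclusive means no rule stated though some were filed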;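 further: 0% = median of neutral control wells and 100% = median of positive control wells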
3T3 cytotox 2: cytotoxicity in mouse NIH/3T3 fibroblasts; NIH/3T3 viability, CellTiter-Glo ATP luminescence, 90 h; inhibition, % at 24.9 µM; 56% of 5,600 active; AID 651744; shares compounds with T cruzi growth-1;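 active means mean loss of cell viability signal at or above a set limit, and enough replicates individually reaching it; inconclusive means meets only the mean limit or only the replicate share; inactive means meets neither condition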;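 further: 0% = median of neutral control wells and 100% = median of positive control wells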
* hit, by the source's call; ? = inconclusive; . = no result shown. A selection: hits, their analogues and other compounds. The true share with any hit is near 6.8%.

SMILES	C diff growth	Pf Dd2 growth	T cruzi growth-1	T cruzi growth-2	T cruzi growth-3	NIH3T3 tox	3T3 cytotox 2
C[C@H](CO)N1C[C@H](C)[C@H](CN(C)S(=O)(=O)c2ccccc2)OCc2ccccc2-c2c(n(C)c3ccccc23)C1=O	-9	-36	.	.	.	.	.
O=C(NCCc1ccccc1)[C@H]1[C@H](CO)[C@H]2Cn3c(ccc(-c4ccccc4)c3=O)[C@@H]1N2	-2	1	-17	.	.	.	.
C[C@H]1CN([C@@H](C)CO)C(=O)Cc2cc(NC(=O)C3CC3)ccc2O[C@H]1CN(C)C(=O)Nc1ccc2c(c1)OCO2	1	-1	-24	.	.	.	.
C[C@H](CO)N1C[C@H](C)[C@@H](CN(C)C)Oc2cc(-c3ccncc3)ccc2S1(=O)=O	-2	-3	106*	89	24	13	?
COc1ccccc1C#Cc1ccc2c(c1)[C@@H]1[C@@H](CCN1C(=O)c1cccc(F)c1)[C@H](CO)N2	40	-61	.	.	.	.	.
COc1ccc(S(=O)(=O)N(C)C[C@H]2OCCCC[C@H](C)Oc3ccc(NC(=O)c4ccncc4)cc3C(=O)N([C@@H](C)CO)C[C@H]2C)cc1	-1	-21	20	.	.	.	.
C[C@H]1CCCCO[C@H](CN(C)C(=O)CCCN(C)C)[C@@H](C)CN([C@@H](C)CO)C(=O)c2cc(NC(=O)C3CCCCC3)ccc2O1	0	13	7	.	.	.	.
O=C(Nc1ccccc1F)N1CCCCN2[C@H](C1)[C@H](c1ccc(C3=CCCCC3)cc1)[C@@H]2CO	16	-31	54	.	.	.	.
CCC(=O)N(C)C[C@H]1Oc2cc(C#CCC3CCCC3)ccc2S(=O)(=O)N([C@@H](C)CO)C[C@@H]1C	7	-77	128*	106*	94	43*	105*
Cn1cnc(CCNC(=O)C[C@H]2CC[C@@H]3[C@H](COC[C@@H](O)CN3C(=O)Nc3ccc(C(F)(F)F)cc3)O2)c1	16	-44	114*	100*	34	31	22
COc1ccc(NC(=O)Nc2cccc3c2O[C@@H](CN(C)S(=O)(=O)c2cccs2)[C@@H](C)CN([C@H](C)CO)C3=O)cc1	9	-8	38	.	.	.	.
COc1ccccc1S(=O)(=O)N[C@H]1CC[C@H](CCn2cc(C3CCCC3)nn2)O[C@@H]1CO	-2	-33	.	.	.	.	.
C[C@H](CO)N1C[C@H](C)[C@@H](CN(C)Cc2ccccc2)Oc2cc(C3=CCCC3)ccc2S1(=O)=O	10	-46	93	.	.	.	.
COc1ccc(S(=O)(=O)Nc2ccc3c(c2)C(=O)N([C@@H](C)CO)C[C@@H](C)[C@H](CN(C)S(=O)(=O)c2ccc(Cl)cc2)OCCCC[C@@H](C)O3)cc1	-4	-37	?	105*	104*	10	33*
CC(=O)N1CCCCN2[C@H](CO)[C@@H](c3ccc(-c4cccc(C)c4)cc3)[C@H]2C1	-12	25	-7	.	.	.	.
O=C(NC1CCCC1)N1CCCCN2[C@H](CO)[C@H](c3ccc(/C=C/c4ccccc4)cc3)[C@H]2C1	56	-36	110*	100*	117*	24	104*
CCC(=O)N1CCCCN2[C@@H](CO)[C@@H](c3ccc(C#Cc4ccccc4)cc3)[C@@H]2C1	8	-8	106*	104*	82	24	104*
C[C@@H]1CN([C@@H](C)CO)S(=O)(=O)c2ccc(C#CC3CCCC3)cc2O[C@H]1CN(C)C(=O)Cc1ccncc1	-15	-86*	113*	99*	47	21	72*
CCCNC(=O)Nc1ccc2c(c1)OC[C@H](C)N(Cc1cccnc1)C[C@H](C)[C@H](OC)CN(C)C2=O	.	-40	11	.	.	.	.
O=C(C[C@H]1CC[C@H]2[C@@H](COC[C@@H](O)CN2C(=O)Nc2ccc(Cl)c(Cl)c2)O1)NCc1ccc(Cl)c(Cl)c1	.	-4	85	.	.	.	.
COc1ccccc1-c1ccc2c(c1)O[C@H](CN(C)C)[C@@H](C)CN([C@H](C)CO)S2(=O)=O	-7	-11	19	.	.	.	.
C[C@@H]1CCCCO[C@@H](CN(C)Cc2ccc3c(c2)OCO3)[C@@H](C)CN([C@@H](C)CO)C(=O)c2cc(NC(=O)c3ccccc3)ccc2O1	9	-52	.	.	.	.	.
O=C([C@H]1[C@H](CO)[C@H]2Cn3c(ccc(-c4ccccc4)c3=O)[C@H]2N1CCC(F)(F)F)N1CCOCC1	0	7	16	.	.	.	.
CCCC#Cc1ccc2c(c1)O[C@@H](CN(C)Cc1cccnc1)[C@@H](C)CN([C@H](C)CO)S2(=O)=O	5	15	109*	101*	96*	?	29*
